Records with an inconclusive call do not appear. Where a call stands in place of a potency, no number is given. Activity calls are given as the source filed them. Calls follow the shape of the dose curve; as a rule, active = well fitted inhibition curve with a large enough effect; inconclusive = small, poorly fitted or top-dose-only effect; inactive = flat fitted curve, though single readings scatter.
Potency is read from the fitted curve at half-maximal effect.

This test has as its system Zika virus NS2B-NS3 protease. Put plainly: Primary screen GU AMC qHTS for Zika virus inhibitors (AID 1347154). Also: nearly all actives have a fitted effect of over 70% in size. Conditions: Zika NS2B-NS3 unlinked protease, AMC fluorogenic substrate; series mostly up to 54.1 µM. A digest of the protocol:
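Unlinked Zika NS2B hydrophilic domain–NS3 protease complex at 25 nM in 10 mM Tris-HCl pH 8.0, 0.01% Tween 20, with an AMC peptide substrate. Fluorescence change (340/450 nm) over 15 min at room temperature, normalized to controls, fitted to 4-parameter Hill.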
Background: In qHTS, concentration-response curves come from the screen itself.
As for `O=C(Nc1ncc(SCCN2CCCC2)s1)[C@]1(c2ccc(S(=O)(=O)C3CC3)cc2)C[C@@H]1C1CCCCC1`, the Potency entry was “inactive”.

As to `COc1cc2c(cc1OC)CC(=O)N(CCCN(C)C[C@H]1Cc3cc(OC)c(OC)cc31)CC2`, the Potency result was “inactive”.

Turning to `O=C(O)c1nc(=O)[nH]c(=O)[nH]1`, the Potency entry was “inactive”.

In the case of `CCCCN(CCCC)CC(O)c1cc(Cl)cc2c1-c1ccc(Cl)cc1C2=Cc1ccc(Cl)cc1` (stereo not drawn), the Potency result is “inactive”.

Take `C[C@@H]1[C@H](C)CC[C@]2(C(=O)O)CC[C@]3(C)C(=CC[C@@H]4[C@@]5(C)CC[C@H](O)C(C)(C)[C@H]5CC[C@]43C)[C@@H]12`: the Potency entry is “inactive”.

In the case of `Cc1cccc(Nc2nc(N[C@@H]3CCCC[C@H]3N)ncc2C(N)=O)c1`, the Potency entry is “inactive”.

As to `CNc1nc(-c2ccc3c(N)n[nH]c3c2)cc(N2C[C@@H](C(=O)NC3CCCCC3)CC[C@@H]2C)n1`, the Potency entry was “inactive”.

Take `Oc1cc(O)cc(C=Cc2ccc(O)c(O)c2)c1`: the Potency was 13.6 µM (active).

Consider `CN1C(=O)C[C@H](C(=O)N[C@@H](Cc2cnc[nH]2)C(=O)N2CCC[C@@H]2C(N)=O)NC1=O`, for which the Potency entry was “inactive”.

Regarding `OC1CCC(Nc2ncc3nc(Nc4c(F)cc(F)cc4F)n([C@@H]4CCOC4)c3n2)CC1` (stereo partly drawn), the Potency is 24.1 µM (active).

`COc1cc2nc(-c3cc(F)ccc3O)nc(N[C@@H]3CNC[C@@H]3C(C)(C)O)c2cc1OC`: the Potency result is “inactive”.

Regarding `COc1ccc2ccc(=O)oc2c1CC=C(C)C`, the Potency entry was “inactive”.

Regarding `C=CC[N+]1([C@H]2C[C@H]3[C@@H]4CC[C@H]5C[C@H](O)[C@@H](N6CCOCC6)C[C@]5(C)[C@@H]4CC[C@]3(C)[C@H]2OC(C)=O)CCCC1`, the Potency entry was “inactive”.

Source of the values: PubChem BioAssay (NCATS).
